The values that follow come from PubChem BioAssay (NCI).

Some test systems named below: T-47D breast; BT-549 breast; MDA-MB-435 melanoma; SW-620 colon; MCF7 breast; HCT-116 colon; HCC-2998 colon; KM12 colon.
What all share (experiment): NCI-60 one-dose screen, 48 h (100 = growth as untreated, 0 = no growth, -100 = all killed)
Holding throughout (settings): 10 µM unless noted

The structures appear in SMILES notation. The panel holds about 83,000 compounds, 20% with a hit somewhere; the sample as a whole holds those more often.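 Single-concentration screen, 48 h exposure, 96-well plates. Endpoint: percent growth. Below 10 = active.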 A number with no mark means an inactive call. The source made the active and inactive calls.

Turning to `CCN(CC)CCCNC(=O)c1ccc(N)cc1O`, the growth in the experiment on T-47D breast is 107%; in the experiment with BT-549 breast, 98.7%; in the experiment on MDA-MB-435 melanoma it was 117%; with SW-620 colon it was 96.2%; with MCF7 breast, 96.8%; in the experiment with HCT-116 colon, 94.7%. The growth is 78.8% with HCC-2998 colon and 106% in the experiment on KM12 colon.

In the case of `COc1cc2oc3cc(C)oc(=O)c3c2cc1OC`, the growth in the experiment with T-47D breast was 89.8%; in the experiment with BT-549 breast, 109%; in the experiment with MDA-MB-435 melanoma it was 97.7%; with SW-620 colon, 103%; with MCF7 breast it was 98%; in the experiment on HCT-116 colon, 90.4%. Further, the growth was 92.4% in the experiment with HCC-2998 colon and 105% in the experiment on KM12 colon.

As for `Cl.Fc1c[c-]c(-c2ccccn2)c(F)c1.[Pt].c1ccc([PH+](C[PH+](c2ccccc2)c2ccccc2)c2ccccc2)cc1`, the growth in the experiment on T-47D breast is -56.2% (active); in the experiment with BT-549 breast, -85% (active); in the experiment with MDA-MB-435 melanoma, -83.3% (active); with SW-620 colon, -78.1% (active); in the experiment on MCF7 breast it was -83.7% (active); in the experiment with HCT-116 colon, -83.4% (active). Moreover, the figures for the growth in the experiment with HCC-2998 colon and in the experiment with KM12 colon were -87.4% (active) and -82% (active), respectively.

Take `Cl.Fc1c[c-]c(-c2ccccn2)c(F)c1.[Pt].c1ccc([PH+](c2ccccc2)c2ccccc2[PH+](c2ccccc2)c2ccccc2)cc1`: the growth in the experiment on T-47D breast was -80.2% (active); in the experiment on BT-549 breast it was -70.2% (active); in the experiment with MDA-MB-435 melanoma, -93.5% (active); in the experiment on SW-620 colon, -81.6% (active); with MCF7 breast it was -79.3% (active); in the experiment on HCT-116 colon it was -68% (active). In addition, the figures for the growth in the experiment on HCC-2998 colon and in the experiment on KM12 colon were -76.6% (active) and -90.6% (active), respectively.

Take `NC(=S)c1csc(CCNC(=O)c2ccccc2)n1`: the growth in the experiment with T-47D breast is 103%; in the experiment with BT-549 breast, 96.5%; with MDA-MB-435 melanoma, 110%; in the experiment on SW-620 colon, 105%; in the experiment with MCF7 breast, 90.7%; with HCT-116 colon, 97.6%. In addition, the growth in the experiment on HCC-2998 colon is 103%; in the experiment with KM12 colon, 109%.

As to `CCN(CC)CC(O)CNc1c2ccc(Cl)cc2nc2ccc(OC)cc12` (stereo not drawn), the growth in the experiment with T-47D breast is 49.7%; with BT-549 breast, 42.9%; with MDA-MB-435 melanoma, -72.1% (active); in the experiment with SW-620 colon, -37% (active); in the experiment with MCF7 breast, -0.467% (active); in the experiment with HCT-116 colon it was -32.1% (active). Further, the figures for the growth with HCC-2998 colon and in the experiment on KM12 colon were -92.2% (active) and -30.9% (active), respectively.

Take `O=C(/C=C/C12c3ccccc3C(c3ccccc31)C1C(=O)N(c3ccccc3)C(=O)C12)c1ccccc1` (stereo not drawn): the growth was 40.7% in the experiment with T-47D breast; -2.69% (active) with BT-549 breast; -1.64% (active) in the experiment on MDA-MB-435 melanoma; 1.65% (active) in the experiment with SW-620 colon; 14.7% with MCF7 breast; -57.7% (active) in the experiment with HCT-116 colon. For the same compound, the growth with HCC-2998 colon was -65% (active); in the experiment with KM12 colon it was -41.3% (active).

As to `C[C@@H]1CC[C@@H]2[C@@H]1[C@H](OC(=O)/C=C/c1ccccc1)[C@]1(C3CCCCC3)C[C@@H](NC(=O)CO)[C@@]2(C)O1`, the growth in the experiment on T-47D breast was 95%; in the experiment on BT-549 breast, 98.6%; in the experiment on MDA-MB-435 melanoma, 94.3%; in the experiment on SW-620 colon, 90%; in the experiment on MCF7 breast, 89.6%; in the experiment on HCT-116 colon, 85.7%. The growth in the experiment with HCC-2998 colon was 95.4%; in the experiment on KM12 colon, 103%.

For `CN(C)c1ccc(-c2cc(-c3ccc(Nc4nc(Nc5ccccc5)nc(Nc5ccc(Cl)cc5)n4)cc3)nc(N)n2)cc1`, the growth with T-47D breast was 29.3%; in the experiment with BT-549 breast it was 51.4%; in the experiment with MDA-MB-435 melanoma, 49.2%; with SW-620 colon, 67.9%; with MCF7 breast, 19.1%; in the experiment on HCT-116 colon, 7.76% (active). The results for the growth with HCC-2998 colon and in the experiment on KM12 colon were -8.31% (active) and 36.6%, respectively.

As to `CC(=O)OCCc1ccccc1`, the growth in the experiment on T-47D breast is 66.7%; with BT-549 breast, 107%; with MDA-MB-435 melanoma it was 104%; with SW-620 colon, 105%; in the experiment on MCF7 breast, 103%; in the experiment with HCT-116 colon, 94.7%. Besides, the growth with HCC-2998 colon was 87%; in the experiment with KM12 colon it was 150%.

With `COc1cc2c(cc1OC)-c1ccc3cc4c(cc3c1N(CCCN(C)C)C2)OCO4`, the growth was 54.6% with T-47D breast; 41.2% with BT-549 breast; 44% with MDA-MB-435 melanoma; 25.2% with SW-620 colon; 26% in the experiment on MCF7 breast; 9.53% (active) in the experiment on HCT-116 colon. The figures for the growth in the experiment with HCC-2998 colon and in the experiment with KM12 colon were 64.6% and 38.4%, respectively.

Turning to `COc1ccc(N(C)c2nc(Cl)nc3cnn(C)c23)cc1`, the growth with T-47D breast is 43.5%; with BT-549 breast it was -13.9% (active); in the experiment with MDA-MB-435 melanoma, -22.8% (active); in the experiment on SW-620 colon, 27.8%; with MCF7 breast it was 15.4%; in the experiment on HCT-116 colon it was -18.4% (active). In addition, the figures for the growth in the experiment with HCC-2998 colon and in the experiment on KM12 colon were 17.6% and 6.55% (active), respectively.

`COc1cc(C2C=C(c3cccc(NC(C)=O)c3)Nc3ncnn32)cc(OC)c1OC` (stereo not drawn): the growth in the experiment on T-47D breast was 64.7%; in the experiment with BT-549 breast, -0.0208% (active); with MDA-MB-435 melanoma, -47.7% (active); with SW-620 colon, 27.6%; with MCF7 breast, 18.3%; in the experiment on HCT-116 colon, 20.3%. Further, the growth in the experiment on HCC-2998 colon was 24%; in the experiment on KM12 colon it was 15.2%.

For `COc1cc(C2CC(c3ccc(Nc4nc(Nc5ccc(F)cc5)nc(Nc5ccc(Cl)cc5)n4)cc3)=NN2C(C)=O)cc(OC)c1OC` (stereo not drawn), the growth in the experiment with T-47D breast is 19%; with BT-549 breast, 13.4%; with MDA-MB-435 melanoma, 95.7%; in the experiment with SW-620 colon, 87%; in the experiment with MCF7 breast, 46.6%; in the experiment on HCT-116 colon it was 55.1%. For the same compound, the growth in the experiment on HCC-2998 colon is 89.3%; with KM12 colon it was 71.2%.

With `N#C/C(=C\c1ccc(Br)cc1)n1nnc2cc(Cl)c(Cl)cc21`, the growth in the experiment on T-47D breast is 18%; in the experiment on BT-549 breast it was 22.5%; in the experiment on MDA-MB-435 melanoma it was -18.2% (active); in the experiment with SW-620 colon, 19.2%; in the experiment on MCF7 breast, 6.51% (active); in the experiment with HCT-116 colon, 22.2%. Besides, the growth is 35.3% in the experiment on HCC-2998 colon and 29.7% with KM12 colon.

As to `CN1C(=O)CCC(N2C(=O)c3cccc(NCCOCCOCCNC(=O)c4cc5c(o4)C(=O)c4ccccc4C5=O)c3C2=O)C1=O` (stereo not drawn), the growth in the experiment with T-47D breast was 11.1%; in the experiment on BT-549 breast, -95.4% (active); in the experiment with MDA-MB-435 melanoma, -94.6% (active); in the experiment with SW-620 colon it was -3.3% (active); in the experiment with MCF7 breast, -65% (active); in the experiment on HCT-116 colon, -21.9% (active). For the same compound, the growth in the experiment with HCC-2998 colon was -62.2% (active); in the experiment with KM12 colon, -11.8% (active).
